Several values for one entry are separate records, joined by “and”; a condition that tells them apart may be missing. Identical values can stand only once. A structure can be active in one record and inactive in another. Activity calls are given as the source filed them. The calls were made as follows: active = hit-call score of the fitted dose curve at least 0.9, where 1 is the maximum; inactive = score below 0.9.
Columns and labels:
[1] = read-out: Interleukin-1 alpha (IL1a), IL1A (gene 3552); assay: BSK_KF3CT_IL1a: BioMAP Diversity Plus: KF3CT Assay for Interleukin-1 alpha (IL1a) Biomarker Activity (AID 2283070); details: primary human keratinocytes with fibroblasts; actives raise or lower the signal
Outline: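 Chemicals were dosed onto co-cultured human keratinocytes and foreskin fibroblasts, IL-1a was quantified by ELISA at 24 h, and activity was fitted in both directions relative to DMSO controls.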

[2] = read-out: TIMP metallopeptidase inhibitor 2 (TIMP2), TIMP2 (gene 7077); assay: BSK_KF3CT_TIMP2: BioMAP Diversity Plus: KF3CT Assay for TIMP metallopeptidase inhibitor 2 (TIMP2) Biomarker Activity (AID 2283071); details: primary human keratinocytes with fibroblasts; actives raise or lower the signal
Outline: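 Human primary keratinocyte/foreskin fibroblast co-culture dosed with chemical and sampled at 24 h. TIMP-2 levels quantified by ELISA; bidirectional fitting against DMSO negative control as baseline.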

[3] = read-out: C-C motif chemokine 2 (Homo sapiens) (UniProt P13500); assay: BSK_KF3CT_MCP1: BioMAP Diversity Plus: KF3CT Assay for Monocyte Chemoattractant Protein 1 (MCP1/CCL2) Biomarker Activity (AID 2283073); details: primary human keratinocytes with fibroblasts; actives raise or lower the signal
Outline: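 KF3CT skin co-culture (keratinocytes/foreskin fibroblasts), 24 h post-dose; MCP-1 by ELISA; gain/loss of signal fit bidirectionally vs DMSO baseline.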

[4] = read-out: Matrix Metallopeptidase 9 (MMP9), MMP9 (gene 4318); assay: BSK_KF3CT_MMP9: BioMAP Diversity Plus: KF3CT Assay for Matrix Metallopeptidase 9 (MMP9) Biomarker Activity (AID 2283074); details: primary human keratinocytes with fibroblasts; actives raise or lower the signal;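 as to AC50: MMP9 protein level quantified by ELISA in the co-culture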
Outline: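 Human keratinocyte/foreskin fibroblast co-culture; compound added; 24 h; MMP-9 by ELISA; bidirectional fit vs DMSO baseline.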

[5] = read-out: urokinase plasminogen activator (uPA), PLAU (gene 5328); assay: BSK_KF3CT_uPA: BioMAP Diversity Plus: KF3CT Assay for urokinase plasminogen activator (uPA) Biomarker Activity (AID 2283075); details: primary human keratinocytes with fibroblasts; actives raise or lower the signal
Outline: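 ELISA readout of uPA, analyzed for signal gain or loss relative to DMSO, from a human primary keratinocyte–foreskin fibroblast co-culture measured 24 h after chemical treatment.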

[6] = read-out: CD40, CD40 (gene 958); assay: BSK_LPS_CD40: BioMAP Diversity Plus: LPS Assay for CD40 Biomarker Activity (AID 2283076); details: primary human HUVEC with PBMC; actives raise or lower the signal
Outline: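 ELISA readout of CD40 in HUVEC/PBMC co-culture (BSK_LPS system), 24 h post-dosing; bidirectional curve fit, DMSO baseline; parallel SRB total-protein staining for cytotoxicity.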

[7] = read-out: E-selectin (Homo sapiens) (UniProt P16581); assay: BSK_LPS_Eselectin: BioMAP Diversity Plus: LPS Assay for Eselectin Biomarker Activity (AID 2283077); details: primary human HUVEC with PBMC; actives raise or lower the signal
Outline: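 ELISA readout of E-selectin, 24 h post-dose, HUVEC + PBMC co-culture (LPS system). Gain or loss of signal vs DMSO baseline, bidirectional fit.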

[8] = read-out: Interleukin-8 (IL8), CXCL8 (gene 3576); assay: BSK_LPS_IL8: BioMAP Diversity Plus: LPS Assay for Interleukin-8 (IL8) Biomarker Activity (AID 2283078); details: primary human HUVEC with PBMC; actives raise or lower the signal
Outline: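 HUVEC + PBMC co-culture, LPS-activated; test chemicals dosed, IL-8 read by ELISA at 24 h. Bidirectional curve fit vs DMSO baseline (gain or loss of signal).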

[9] = BSK_LPS_SRB: Viability Assessment in the BioMAP Diversity Plus: LPS Assay (AID 2283079); details: primary human HUVEC with PBMC;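 also: total protein by sulforhodamine B absorbance as a cytotoxicity measure; measured one day after compound addition; fitted in both directions against DMSO so loss or gain of signal counts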
Outline: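 HUVEC + PBMC co-culture, LPS-stimulated; compound 24 h. 10% TCA fix, 0.1% SRB stain, A560. Bidirectional fit vs DMSO.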

[10] = read-out: Interleukin-1 alpha (IL1a), IL1A (gene 3552); assay: BSK_LPS_IL1a: BioMAP Diversity Plus: LPS Assay for Interleukin-1 alpha (IL1a) Biomarker Activity (AID 2283080); details: primary human HUVEC with PBMC; actives raise or lower the signal
Outline: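 HUVEC/PBMC co-culture, LPS system; 24 h after dosing; IL-1a by ELISA; gain or loss of signal fitted bidirectionally vs DMSO baseline.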

Measured: AC50

Chain of E-selectin (Homo sapiens) (P16581 whole entry, looked up): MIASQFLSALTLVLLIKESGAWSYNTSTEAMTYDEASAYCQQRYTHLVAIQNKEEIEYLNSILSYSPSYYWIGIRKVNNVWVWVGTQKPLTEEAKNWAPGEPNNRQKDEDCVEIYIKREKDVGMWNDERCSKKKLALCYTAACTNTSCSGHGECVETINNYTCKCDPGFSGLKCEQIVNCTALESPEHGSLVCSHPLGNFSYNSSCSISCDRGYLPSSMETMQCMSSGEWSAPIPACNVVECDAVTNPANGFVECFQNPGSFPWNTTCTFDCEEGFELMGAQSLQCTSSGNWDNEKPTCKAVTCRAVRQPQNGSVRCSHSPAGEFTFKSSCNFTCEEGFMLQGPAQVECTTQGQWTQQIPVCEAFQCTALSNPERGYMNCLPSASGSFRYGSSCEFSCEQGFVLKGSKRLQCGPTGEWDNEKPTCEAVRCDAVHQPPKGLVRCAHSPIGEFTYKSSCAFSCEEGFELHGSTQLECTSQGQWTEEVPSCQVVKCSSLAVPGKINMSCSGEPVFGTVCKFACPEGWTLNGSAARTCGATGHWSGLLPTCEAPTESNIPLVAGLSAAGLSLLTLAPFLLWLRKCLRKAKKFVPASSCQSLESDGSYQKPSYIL

Cc1ccc(O)c(-n2nc3ccccc3n2)c1
inactive: all assays above

O=C(O)C(F)(F)C(F)(F)C(F)(F)C(=O)O
inactive: all assays above

C=CC(=O)OCCC(F)(F)C(F)(F)C(F)(F)C(F)(F)F
active: [6] 30 µM and 45.5 µM
inactive: all other assays above

CNS(=O)(=O)C(F)(F)C(F)(F)C(F)(F)C(F)(F)C(F)(F)C(F)(F)C(F)(F)C(F)(F)F
inactive: [1] | [2] | [3] | [4] | [5] | [6] | [7] | [9] | [10]
active: [4] 20.4 µM | [9] 22.5 µM | [10] 5.38 µM

O=C(O)CCC(F)(F)C(F)(F)C(F)(F)F
inactive: all assays above

OCC(F)(F)C(F)(F)C(F)(F)C(F)(F)C(F)(F)C(F)(F)C(F)(F)C(F)(F)CO
inactive: [1] | [5] | [6] | [7] | [8] | [9] | [10]
active: [1] 50.4 µM | [2] 55.2 µM and 48.6 µM | [3] 50.8 µM and 42.3 µM | [4] 50.3 µM and 49.4 µM | [7] 0.559 µM

CO[Si](C)(CCC(F)(F)C(F)(F)C(F)(F)C(F)(F)C(F)(F)C(F)(F)F)OC
inactive: all assays above

O=C(c1ccccc1)c1ccc(O)cc1O
active: [4] 26 µM
inactive: all other assays above

OC(O)C(F)(F)C(F)(F)F
inactive: all assays above

OCCCC(F)(F)C(F)(F)C(F)(F)C(F)(F)C(F)(F)C(F)(F)C(F)(F)C(F)(F)F
active: [1] 11 µM and 8.25 µM | [2] 14.5 µM and 8.21 µM | [3] 11 µM and 8.31 µM | [4] 9.36 µM and 10.8 µM | [5] 14.9 µM and 9.45 µM | [6] 34.7 µM and 32.9 µM | [7] 15.3 µM and 30 µM | [8] 45.9 µM and 42.5 µM | [9] 41.5 µM and 45.7 µM | [10] 30 µM and 6.25 µM

O=C(O)C(F)(F)OC(F)(F)C(F)(F)OC(F)(F)C(F)(F)OC(F)(F)F
inactive: [1] | [2] | [3] | [4] | [5] | [6] | [7] | [8] | [9] | [10]
active: [8] 9.98 µM and 20 µM

O=C(O)C(F)(F)C(F)(F)C(F)(F)OC(F)(F)F
inactive: all assays above

O=C(Cl)C(F)(F)C(F)(F)C(F)(F)C(F)(F)C(F)(F)C(F)(F)F
inactive: [1] | [2] | [3] | [4] | [5] | [6] | [7] | [9] | [10]
active: [4] 18.3 µM

NS(=O)(=O)C(F)(F)C(F)(F)C(F)(F)C(F)(F)C(F)(F)C(F)(F)F
active: [4] 14.6 µM | [6] 20.1 µM | [9] 40.1 µM
inactive: [1] | [2] | [3] | [4] | [5] | [6] | [7] | [9] | [10]

O=C(O)C(F)(F)C(F)(F)C(F)(F)OC(F)(C(F)(F)F)C(F)(F)F
inactive: [1] | [2] | [3] | [4] | [5] | [6] | [7] | [9] | [10]
active: [4] 24.7 µM | [8] 7.64 µM and 9.75 µM

O=C1C=CC(=O)N1c1ccc(Cc2ccc(N3C(=O)C=CC3=O)cc2)cc1
active: [1] 2.69 µM | [2] 2.2 µM | [3] 1.99 µM | [4] 5.44 µM | [5] 5.55 µM | [6] 10.4 µM | [7] 12.4 µM | [8] 20 µM | [9] 14.6 µM | [10] 8.38 µM

FC(F)(F)C(F)(F)C(F)(F)CC1CO1 (centres undefined)
inactive: all assays above

Cc1ccc(S(=O)(=O)C(I)I)cc1
active: [1] 2.47 µM | [2] 2.35 µM | [3] 2.71 µM | [4] 5.24 µM | [5] 6.22 µM | [6] 2.38 µM | [7] 3.3 µM | [8] 4.27 µM | [9] 5.31 µM | [10] 1.92 µM

O=C=NCc1cccc(CN=C=O)c1
inactive: all assays above

CC(C)CCCC(C)CCO (centres undefined)
active: [1] 34.4 µM | [2] 30.5 µM | [3] 33.5 µM | [4] 36.4 µM | [5] 36.1 µM
inactive: [6] | [7] | [8] | [9] | [10]

C=CC(=O)OCC(F)(F)C(F)(F)C(F)(F)C(F)(F)C(F)(F)C(F)(F)C(F)(F)C(F)F
inactive: [1] | [2] | [3] | [4] | [5] | [6] | [7] | [9] | [10]
active: [3] 30 µM | [6] 24 µM

O=C(O)CCC(F)(F)C(F)(F)C(F)(F)C(F)(F)C(F)(F)C(F)(F)C(F)(F)F
inactive: all assays above

O=S(=O)(O)CCC(F)(F)C(F)(F)C(F)(F)C(F)(F)C(F)(F)C(F)(F)C(F)(F)C(F)(F)F
inactive: [1] | [2] | [3] | [4] | [5] | [6] | [7] | [9]
active: [1] 7.84 µM | [10] 47.3 µM and 44.8 µM

O=S(=O)(OCC(F)(F)F)C(F)(F)C(F)(F)C(F)(F)C(F)(F)F
inactive: [1] | [2] | [3] | [4] | [5] | [6] | [7] | [9] | [10]
active: [5] 9.13 µM | [6] 24.3 µM | [7] 41.4 µM | [10] 30 µM

FC(F)(F)C(F)(F)C(F)(F)C(F)(F)C(F)(F)C(F)(F)C(F)(F)CCI
active: [3] 3.94 µM
inactive: [1] | [2] | [3] | [4] | [5] | [6] | [7] | [8] | [9] | [10]

CCN(CCO)S(=O)(=O)C(F)(F)C(F)(F)C(F)(F)C(F)(F)C(F)(F)C(F)(F)C(F)(F)C(F)(F)F
inactive: [2] | [3] | [5] | [6] | [7]
active: [1] 20.8 µM and 30 µM | [3] 14.4 µM | [4] 21.7 µM and 20.9 µM | [7] 5.95 µM | [9] 39.4 µM and 38.2 µM | [10] 23.7 µM and 5.83 µM

C=CC(=O)OCC(F)(F)C(F)(F)C(F)(F)COC(=O)C=C
active: [1] 30 µM and 5.95 µM | [2] 30 µM | [3] 22.3 µM and 12.7 µM | [4] 24 µM and 20.9 µM | [5] 21.1 µM and 25.7 µM | [6] 8.33 µM and 8.66 µM | [7] 16.1 µM and 13.1 µM | [8] 15.9 µM and 14.8 µM | [9] 48.6 µM and 47.4 µM | [10] 15.5 µM and 12.1 µM

CCN(CC)c1ccc(N=Nc2ccccc2)cc1
active: [4] 9.24 µM | [6] 28.6 µM | [8] 20 µM | [9] 29.6 µM | [10] 34.4 µM
inactive: [1] | [2] | [3] | [5] | [7]

NC(=O)C(F)(F)C(F)(F)C(F)(F)C(F)(F)C(N)=O
inactive: all assays above

OCC(O)CC(F)(F)C(F)(F)C(F)(F)C(F)(F)C(F)(F)C(F)(F)C(F)(F)C(F)(F)F (centres undefined)
inactive: [1] | [2] | [3] | [4] | [5] | [6] | [7] | [9] | [10]
active: [1] 0.166 µM

CC1=CC2C3C=CC(C3)C2C1C (centres undefined)
inactive: all assays above

Source: PubChem BioAssay (EPA / NIEHS)
